# PD-1 reverse act: activators reversing PD-1 mediated T-cell inhibition, primary screen, luminescence, primary human CD4 T cells, PD-L1 beads. CellTiter-Glo 96 h. activation, % (test concentration not listed). 29,000 tested, under 10 active. AID 2316, 2010; call rule not given here;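 note: 0% = median vehicle wells and 100% = positive control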
# NOMO-1 viab: NOMO-1 AML cell viability reduction, primary screen, STK33 inhibitor project, CellTiter-Glo luminescence; hit rate 7.5% among 37,000; AID 2330, 2010; inhibition, % (no concentration beside the values); NOMO-1 AML viability, 72 h; in the data active = inhibition above about 80%; inconclusive = no clear call, values can overlap the other calls
# Hedgehog inh: Hedgehog pathway signaling inhibitors, primary screen, luminescence, Shh-LIGHT2 cells, Gli-luciferase | AID 2313, 2010 | Shh-LIGHT2 Gli-luciferase reporter, 30 h | hit rate 2.1% among 22,000 | inhibition, % (test concentration not listed);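 active = mean inhibition across valid replicates above about 65%, limit read from the data; inconclusive = mean under the limit, yet half or more replicates past it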;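 note: pathway switched on by Shh-conditioned medium diluted 1 in 25 in low serum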
# MITF inhib: inhibitors of MITF, primary screen, MITF inhibitor project, cell-based, luminescence; TRPM1 promoter luciferase, 24 h; inhibition, % (no concentration beside the values); hit rate 0.28% among 37,000; AID 2240, 2010; in the data active = inhibition above about 85%; inconclusive = no clear call, values can overlap the other calls; inactive = below about 68%;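 note: human melanocyte line stably carrying TRPM1 promoter luciferase reporter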
# An asterisk follows results filed as active; ? = inconclusive; . = not tested or not shown. A selection: hits, their analogues and other compounds. The true share with any hit is near 7.8%.
SMILES,PD-1 reverse act,NOMO-1 viab,Hedgehog inh,MITF inhib
CCN(CC)S(=O)(=O)c1ccc(C(=O)Nc2ccc3c(c2)OC(C)(C)O3)cc1,-8.2,?,28.1,53.0
Cc1ccc(C)c(C(Nc2ccccn2)c2cc(Cl)c3cccnc3c2O)c1 (configuration not stated),-9.9,113.3*,.,68.0
C[C@@H]1CN([C@H](C)CO)C(=O)c2cc(NC(=O)Nc3ccc(C(F)(F)F)cc3)ccc2O[C@H]1CN(C)C(=O)Nc1cccc2ccccc12,.,116.9*,17.5,4.8
C[C@@H]1CN([C@H](C)CO)C(=O)c2cccc(NC(=O)NC3CCCCC3)c2O[C@H]1CN(C)Cc1ccc(Oc2ccccc2)cc1,-4.3,114.2*,-34.7,73.3
Cc1noc(C)c1S(=O)(=O)N(C)C[C@H]1Oc2ccc(NC(=O)Nc3ccc(C(F)(F)F)cc3)cc2CC(=O)N([C@@H](C)CO)C[C@H]1C,-1.0,91.7*,.,36.1
COC(=O)COc1cccc(NC(=O)c2cccc(C)c2)c1,-2.4,121.0*,.,2.5
COc1ccc([N+](=O)[O-])cc1NC(=O)CN(c1cc(C(F)(F)F)ccc1Cl)S(C)(=O)=O,.,19.7,.,-6.3
O=C(/C=C/c1ccc(Cl)cc1)Nc1cccc(Cl)c1,-0.7,120.1*,?,39.4
C[C@H](CO)N1C[C@H](C)[C@H](CN(C)S(=O)(=O)c2ccc(Cl)cc2)Oc2c(NC(=O)c3ccncc3)cccc2C1=O,-0.4,34.4,110.7*,-10.2
C=C1C(=O)OC2CC(C)C3(/C=C/C(C)=O)OC3CC12 (configuration not stated),-9.5,118.1*,-14.9,-6.9
CCOC(=O)c1ccc(NC(=O)c2ccco2)cc1,1.6,7.8,-115.1,16.9
Cc1ccc(OC(=O)OCSc2nn[nH]n2)cc1,-10.4,119.3*,?,21.3
Clc1ccc(-c2nc(Sc3nc(-c4cccs4)ns3)n[nH]2)cc1,-8.4,10.6,-29.4,5.7
C[C@H]1CN([C@@H](C)CO)C(=O)Cc2cc(NS(=O)(=O)c3ccc(F)cc3)ccc2O[C@@H]1CN(C)Cc1ccc(Oc2ccccc2)cc1,-2.3,95.9*,-7.7,14.2
O=C(Oc1ccc(C2SCCS2)cc1)c1ccccc1Cl,0.3,6.0,-16.7,8.6
CCC(C)c1ccc(NC(=O)c2ccc(N(CC)CC)cc2)cc1 (configuration not stated),1.1,119.9*,-18.4,-5.8
COc1cccc(/C=N/n2cnnc2)c1,5.4,11.8,-14.5,-12.4
CNC(=O)[C@H]1O[C@@H](n2cnc3c(NCc4cccc(I)c4)ncnc32)C(O)[C@H]1O (some centres not stated),.,9.7,-33.8,0.2
C[C@@H]1CN([C@H](C)CO)C(=O)c2cccc(NC(=O)CCCCCC(=O)Nc3ccccc3N)c2O[C@@H]1CN(C)Cc1ccc(Oc2ccccc2)cc1,-3.5,139.8*,.,21.5
Cc1ccc(S(=O)(=O)Nc2ccc3c(c2)CC(=O)N([C@@H](C)CO)C[C@H](C)[C@@H](CN(C)Cc2ccccc2)O3)cc1,0.4,90.6*,-5.7,-2.2
CCOC(=O)CC1=NN(c2ccccc2)C(=O)/C1=C\c1cc(OC)c(OC)cc1OC,0.0,44.0,.,1.2
Nc1c2c(nc3ccccc13)CCCC2,.,12.0,-17.5,-0.3
O=C(CS(=O)c1ccc(C(F)(F)F)cc1[N+](=O)[O-])Oc1ccc(Cl)cc1 (configuration not stated),-12.0,109.7*,.,0.0
COc1ccc(S(=O)(=O)N(C)C[C@@H]2Oc3ccc(NC(=O)Nc4ccc(C(F)(F)F)cc4)cc3CC(=O)N([C@H](C)CO)C[C@H]2C)cc1,.,-12.9,-22.9,-12.5
CN(CC(=O)O)S(=O)(=O)c1ccc2ccccc2c1,2.1,2.4,.,-1.0
SMILES,PD-1 reverse act,NOMO-1 viab,Hedgehog inh,MITF inhib
C[C@@H]1CN([C@H](C)CO)C(=O)c2cccc(NC(=O)CCCCCC(=O)Nc3ccccc3N)c2O[C@@H]1CN(C)Cc1ccc2c(c1)OCO2,0.3,68.4,.,13.7
O=C(CSc1nnc(-c2ccccc2Cl)o1)c1ccc2c(c1)OCCO2,.,9.6,.,-10.1
CC(=O)N[C@H]1[C@H](O[C@H]2CC[C@@]3(C)C(CC[C@]4(C)C3CC=C3[C@@H]5CC(C)(C)CC[C@]5(C(=O)O)CC[C@]34C)C2(C)C)O[C@H](CO[C@@H]2OC[C@H](O)[C@H](O)[C@H]2O[C@@H]2OC[C@H](O)[C@H](O)[C@H]2O)[C@@H](O)[C@@H]1O (some centres not stated),-13.3,120.3*,108.6*,19.3
COc1ccc(NC(=O)Nc2ccc3c(c2)CC(=O)N([C@H](C)CO)C[C@H](C)[C@H](CN(C)S(=O)(=O)c2ccc(C)cc2)O3)cc1,.,121.6*,-5.7,39.9
CC(=O)OC1/C=C(/C(=O)O)CC/C=C(/C)C(=O)/C=C\C1(C)C (configuration not stated),-7.8,119.9*,64.7*,-11.3
CC(=O)OCC1OC(n2ccc(=O)[nH]c2=O)C(OC(C)=O)C1OC(C)=O (configuration not stated),0.6,4.8,0.1,8.5
COc1ccc(NC(=O)Nc2ccc3c(c2)CC(=O)N([C@H](C)CO)C[C@H](C)[C@H](CN(C)S(=O)(=O)c2ccc(Cl)cc2)O3)cc1,.,122.5*,-72.8,38.4
O=C(NCCc1ccccc1)c1ccc(-c2ccccc2)cc1,0.9,23.6,.,9.8
C[C@@H]1CN([C@@H](C)CO)C(=O)c2cc(NC(=O)CCC(F)(F)F)ccc2O[C@@H]1CN(C)Cc1ccc(Cl)c(Cl)c1,-2.4,93.2*,.,-2.3
COc1cccc(NC(=O)CNC(=O)c2cccs2)c1,-0.5,-16.1,.,-61.2
C[C@H](CO)N1C[C@H](C)[C@H](CN(C)C(=O)Nc2ccc(C(F)(F)F)cc2)Oc2ccc(NC(=O)Nc3ccc(F)cc3)cc2C1=O,-4.5,104.0*,-10.5,27.6
O=C(CNCCO)Nc1sc2c(c1C(=O)Nc1ccc(Br)cc1)CCC2,-4.6,33.6,.,29.9
CCN(CC)CCSc1nnc2c3ccccc3n(CC(N)=O)c2n1,0.3,33.2,2.0,-12.5
C[C@@H]1CN([C@H](C)CO)C(=O)c2cc(NC(=O)Nc3cccc4ccccc34)ccc2O[C@@H]1CN(C)Cc1ccc(C(F)(F)F)cc1,-5.4,?,0.1,46.9
Cc1ccc(NC(=O)C(C)NS(=O)(=O)c2ccc(F)cc2)c(C)c1 (configuration not stated),1.5,-23.7,.,-8.9
C[C@@H]1CN([C@H](C)CO)C(=O)c2cc(NS(=O)(=O)c3ccccc3)ccc2O[C@H]1CN(C)Cc1ccc(-c2ccccc2)cc1,-1.1,107.2*,.,9.9
COc1ccc(NC(=O)Nc2ccc3c(c2)CC(=O)N([C@@H](C)CO)C[C@H](C)[C@H](CN(C)S(=O)(=O)c2ccc(Cl)cc2)O3)cc1,-0.2,112.5*,15.2,36.5
O=C1C(=O)N(Cc2ccco2)C(c2ccc(Cl)cc2)C1C(=O)c1cc2ccccc2o1 (configuration not stated),-1.1,4.7,.,9.4
Cn1nc(-c2ccc(OCC(=O)Nc3cccnc3)cc2)c2ccccc2c1=O,-1.9,62.7,.,-19.7
CCc1cccc(C)c1NC(=O)CSc1nc2ccccc2c(=O)n1-c1cccc2ccccc12,0.0,?,.,21.3

# Screens (PubChem BioAssay)
